{"source": "PubChem BioAssay (Tox21)", "note": "Results filed as inconclusive are left out. The source made the active and inactive calls. The call rests on the fitted dose curve. On the % scale 0 is the no-effect control and ±100 the full control effect; potency means the concentration at half of the fitted maximal effect."}
{"assay": "qHTS assay to identify small molecule agonists of the progesterone receptor (PR) signaling pathway - cell viability counter screen (AID 1346799); further: nearly all actives have a fitted effect of over 45% in size", "settings": "PR-UAS-bla HEK293T viability, CellTiter-Glo luminescence, 16 h; series mostly up to 92.4 µM; activity change, negative = cytotoxicity: at the top concentration", "description": "National Center for Advancing Translational Sciences [NCATS]\nNIH Chemical Genomics Center [NCGC]\nU.S. Environmental Protection Agency [EPA]\nNational Institutes of Environmental Health Sciences [NIEHS]\nNational Toxicology Program [NTP]\nU.S. Food and Drug Administration [FDA]\nProgesterone receptor (PR), a nuclear hormone receptor, plays an important role in development, metabolic homeostasis and reproduction. It is activated by the steroid hormone progesterone. Endocrine disrupting chemicals (EDCs) and their interactions with steroid hormone receptors like PR causes disruption of normal endocrine function. To identify the compounds that stimulate PR signaling, a PR-UAS-bla GripTite cell line i.e. PR-UAS-bla HEK293T (Invitrogen, Carlsbad, CA, USA) containing a beta-lactamase reporter gene under the control of an UAS response element was used to screen Tox21 10K compound library. The cytotoxicity of the Tox21 compound library against the PR-bla cell line was tested in parallel by measuring the cell viability using CellTiter-Glo assay in the same wells.\nTox21 Assay Protocol Summary:\nPR-UAS-bla HEK293T cells were dispensed at 3,000 cells/5 uL of assay medium containing 2% charcoal stripped FBS per well into black wall/clear-bottom 1536-well plates using a Multidrop Combi (ThermoFisher Scientific, Waltham, MA) dispenser. After the assay plates were incubated at a 37C and 5% CO2 for 6 hr, 23 nL of compounds dissolved in DMSO, positive controls or DMSO only was transferred to the assay plate by a Pintool station (Kalypsys, San Diego, CA). The plates were incubated at 37C and 5% CO2 for 16 hr. Then 1 uL of LiveBLAzer B/G FRET substrate was added using a Flying Reagent Dispenser (FRD, Aurora Discovery, San Diego, CA), the plates were incubated at room temperature for 2 hours, and fluorescence intensity was measured by an Envision plate reader (PerkinElmer, Shelton, CT). For cell viability readout that measures cytotoxicity, 4 uL/well of CellTiter-Glo reagent was added into the assay plates using a FRD. After 30 min incubation at room temperature, the luminescence intensity in the plates was measured using a ViewLux (PerkinElmer) plate reader."}
{"molecule": "C=C(C)c1cccc(C(=C)C)c1", "activity change, negative = cytotoxicity": "-2.65% (inactive)"}
{"molecule": "Cc1cc(-n2nc3ccc(Cl)cc3n2)c(O)c(C(C)(C)C)c1", "activity change, negative = cytotoxicity": "0.648% [at 42.5 µM] (inactive)"}
{"molecule": "O=C(/C=C/c1ccc(O)c(O)c1)O[C@@H](C(=O)O)[C@@H](OC(=O)/C=C/c1ccc(O)c(O)c1)C(=O)O", "activity change, negative = cytotoxicity": "8.17% (inactive)"}
{"molecule": "COc1cccc2c1C(=O)c1c(O)c3c(c(O)c1C2=O)C[C@@](O)(C(C)=O)C[C@@H]3O[C@H]1C[C@H](N)[C@H](O)[C@H](C)O1", "activity change, negative = cytotoxicity": "0% [at 42.5 µM] (inactive)"}
{"molecule": "C#Cc1ccc(-c2ccccc2F)cc1", "activity change, negative = cytotoxicity": "-2.72% [at 42.5 µM] (inactive)"}
{"molecule": "CCN(CC)C(=O)c1cc(S(=O)(=O)Cc2ccccc2)c(N2CCC(c3ccccc3)CC2)cc1N(CC)CCN(C)C", "Potency": "8.53 µM (active)"}
{"molecule": "CC(N=C(NC#N)Nc1ccncc1)C(C)(C)C", "note": "(stereo not given)", "activity change, negative = cytotoxicity": "4.93% [at 42.5 µM] (inactive)"}
{"molecule": "CC(=O)[C@H]1CC[C@H]2[C@@H]3CCC4=CC(=O)CC[C@]4(C)[C@H]3CC[C@]12C", "Potency": "60.8 µM (active)"}
{"molecule": "Clc1ccnc(Cl)n1", "activity change, negative = cytotoxicity": "-22.3% (inactive)"}
{"molecule": "C=C(CC)C(=O)c1ccc(OCC(=O)O)c(Cl)c1Cl", "activity change, negative = cytotoxicity": "17.5% [at 42.5 µM] (inactive)"}
{"molecule": "CC(=O)c1ccc(C(C)=O)cc1", "activity change, negative = cytotoxicity": "-1.24% (inactive)"}
{"molecule": "CCOC(=O)Cn1cccc1-c1nc(-c2ccc(OC)cc2)c(-c2ccc(OC)cc2)s1", "activity change, negative = cytotoxicity": "-7.77% [at 42.5 µM] (inactive)"}
{"molecule": "CN(C)Cc1ccccc1O", "activity change, negative = cytotoxicity": "2.97% (inactive)"}
{"molecule": "O=C(O)CCN(C1(C(=O)NO)CCCC1)S(=O)(=O)c1ccc(Oc2ccc(F)cc2)cc1", "activity change, negative = cytotoxicity": "0.375% (inactive)"}
{"molecule": "CCC(C)[O-].CCC(C)[O-].CCOC(=O)/C=C(/C)[O-].[Al+3]", "activity change, negative = cytotoxicity": "-4.33% (inactive)"}
{"molecule": "CCc1cccc(CC)c1NC(=O)CN(CC(=O)O)CC(=O)O", "activity change, negative = cytotoxicity": "6.38% [at 42.5 µM] (inactive)"}
{"molecule": "CCOC(=O)NNc1ccc(N(CC)CC(C)O)nn1", "note": "(stereo not given)", "activity change, negative = cytotoxicity": "-11.2% [at 42.5 µM] (inactive)"}
{"molecule": "CC1(C)CC(O)CC(C)(C)N1", "activity change, negative = cytotoxicity": "3.33% (inactive)"}
{"molecule": "CCCCOC(=O)CC", "activity change, negative = cytotoxicity": "0.929% (inactive)"}
{"molecule": "O=c1oc2cc(O)ccc2c2oc3cc(O)ccc3c12", "activity change, negative = cytotoxicity": "16.9% (inactive)"}
{"molecule": "CCCCCCCCCCOC(=O)c1ccccc1C(=O)OCCCCCCCC", "activity change, negative = cytotoxicity": "4.34% (inactive)"}
{"molecule": "CC(C)OC(=O)C(O)(CC(=O)O)CC(=O)O", "activity change, negative = cytotoxicity": "-8.09% (inactive)"}
{"molecule": "CCCCCC/C=C\\CCCCCCCC(=O)O", "activity change, negative = cytotoxicity": "1.34% (inactive)"}
{"molecule": "COc1cc(C)ccc1O", "activity change, negative = cytotoxicity": "-4.6% (inactive)"}
{"molecule": "O=C(Oc1ccccc1)Oc1ccccc1", "activity change, negative = cytotoxicity": "25.7% (inactive)"}
{"molecule": "COC(=O)c1ccccc1OC", "activity change, negative = cytotoxicity": "13.8% (inactive)"}
{"molecule": "CCCCOC(=O)CO", "activity change, negative = cytotoxicity": "-17.6% (inactive)"}
{"molecule": "CC(C)(C)CC(C)(C)c1ccc(Nc2ccc(C(C)(C)CC(C)(C)C)cc2)cc1", "activity change, negative = cytotoxicity": "8.24% [at 8.39 µM] (inactive)"}
{"molecule": "OC1CCCc2ccccc21", "note": "(stereo not given)", "activity change, negative = cytotoxicity": "3.44% (inactive)"}
{"molecule": "CC(C)CCCCCOC(=O)CCS", "activity change, negative = cytotoxicity": "3.53% (inactive)"}
{"molecule": "CCCC(=O)OC(C)(C)Cc1ccccc1", "activity change, negative = cytotoxicity": "-6.16% (inactive)"}
{"molecule": "CCCC[P+](C)(CCCC)CCCC", "activity change, negative = cytotoxicity": "-4.97% (inactive)"}
{"molecule": "c1cnccn1", "activity change, negative = cytotoxicity": "-0.362% (inactive)"}
{"molecule": "OCCN1CCN(CCCN2c3ccccc3Sc3ccc(C(F)(F)F)cc32)CC1", "Potency": "10.6 µM (active)"}
{"molecule": "OCC(F)(F)F", "activity change, negative = cytotoxicity": "-3.27% (inactive)"}
{"molecule": "CCCCCCOC(=O)C(C)CC", "note": "(stereo not given)", "activity change, negative = cytotoxicity": "3.61% (inactive)"}
{"molecule": "C/C=C/C=C/COC(=O)C(C)C", "activity change, negative = cytotoxicity": "-6.04% (inactive)"}
{"molecule": "C=Cc1ccccc1C=C", "activity change, negative = cytotoxicity": "0.335% [at 240 µM] (inactive)"}
{"molecule": "CC[N+](CC)(CC)CCOC(=O)C(C1CCCC1)C1CCCC1", "activity change, negative = cytotoxicity": "-13.5% [at 42.5 µM] (inactive)"}
{"molecule": "CCCCCCCCCCCC(=O)OCC(C)OC(=O)CCCCC(=O)O", "note": "(stereo not given)", "activity change, negative = cytotoxicity": "-21.5% [at 42.5 µM] (inactive)"}
